Laboratory results: the supplement of paper PMC11732987, “Enantioselective OTUD7B fragment discovery through chemoproteomics screening and high-throughput optimisation” (Communications Chemistry, 2025)

Tests used:
Assay in all cases: log2 ratio of Biotin-Ahx-Ub-VS probe labelling (fragment/DMSO); higher = less target engagement (more negative = stronger competition), active = hit call of the paper (q ≤ 0.05, log2 ratio ≤ -1)
Conditions in all cases: compound concentration: 200 uM; treatment time: 3 h
USP42 = biological target: T1, USP42 (UniProt Q9H9J4)
T1 sequence (whole entry): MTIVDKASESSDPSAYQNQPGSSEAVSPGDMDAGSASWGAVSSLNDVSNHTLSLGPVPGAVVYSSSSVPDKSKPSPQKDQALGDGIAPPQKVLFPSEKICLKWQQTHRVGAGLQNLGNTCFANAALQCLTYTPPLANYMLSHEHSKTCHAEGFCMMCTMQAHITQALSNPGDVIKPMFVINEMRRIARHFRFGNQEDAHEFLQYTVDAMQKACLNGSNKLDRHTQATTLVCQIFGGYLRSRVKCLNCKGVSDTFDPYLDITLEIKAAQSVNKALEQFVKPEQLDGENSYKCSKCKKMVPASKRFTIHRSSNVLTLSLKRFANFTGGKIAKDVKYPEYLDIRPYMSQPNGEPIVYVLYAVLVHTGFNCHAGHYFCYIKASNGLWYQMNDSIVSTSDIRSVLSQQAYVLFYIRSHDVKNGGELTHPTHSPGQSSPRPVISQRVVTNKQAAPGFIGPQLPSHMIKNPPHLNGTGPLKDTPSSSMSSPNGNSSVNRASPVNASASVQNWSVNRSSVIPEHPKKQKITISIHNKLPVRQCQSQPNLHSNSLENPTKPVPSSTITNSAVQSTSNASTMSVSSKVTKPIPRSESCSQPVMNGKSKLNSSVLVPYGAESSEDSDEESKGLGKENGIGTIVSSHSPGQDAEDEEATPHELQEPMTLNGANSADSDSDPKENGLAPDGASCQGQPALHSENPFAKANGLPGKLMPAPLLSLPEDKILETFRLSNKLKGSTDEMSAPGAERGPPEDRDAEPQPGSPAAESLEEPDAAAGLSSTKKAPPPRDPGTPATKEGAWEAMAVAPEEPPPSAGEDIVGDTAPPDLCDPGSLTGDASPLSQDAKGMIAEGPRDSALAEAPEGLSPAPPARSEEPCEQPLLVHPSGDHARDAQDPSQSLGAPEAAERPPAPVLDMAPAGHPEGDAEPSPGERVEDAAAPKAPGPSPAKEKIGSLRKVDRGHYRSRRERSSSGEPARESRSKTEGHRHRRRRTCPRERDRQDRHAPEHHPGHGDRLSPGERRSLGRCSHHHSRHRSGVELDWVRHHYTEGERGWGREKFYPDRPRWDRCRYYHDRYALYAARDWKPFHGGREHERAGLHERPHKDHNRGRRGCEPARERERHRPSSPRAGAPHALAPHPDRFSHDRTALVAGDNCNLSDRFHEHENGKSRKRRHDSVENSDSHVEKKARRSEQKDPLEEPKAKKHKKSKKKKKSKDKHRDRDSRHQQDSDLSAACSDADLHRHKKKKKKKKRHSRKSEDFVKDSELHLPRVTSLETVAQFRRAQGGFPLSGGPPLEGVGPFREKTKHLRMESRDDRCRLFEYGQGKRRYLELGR
In short: (§1)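 Using Biotin-Ahx-Ub-VS at 0.5 µM final for 1 h, DUBs were labelled in HEK293T lysate (495 µg per sample) that had first been treated in triplicate with fragment at 200 µM or vehicle for 3 h. NeutrAvidin enrichment, LysC and trypsin digestion and diaPASEF LC-MS/MS followed. Spectronaut label-free quantities were global-median-normalised. Values are average log2 fragment/vehicle ratios by unpaired t-test, using proteins with ≥2 unique peptides.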

USP46 = USP46 (UniProt P62068)
Chain of USP46 (P62068 whole entry): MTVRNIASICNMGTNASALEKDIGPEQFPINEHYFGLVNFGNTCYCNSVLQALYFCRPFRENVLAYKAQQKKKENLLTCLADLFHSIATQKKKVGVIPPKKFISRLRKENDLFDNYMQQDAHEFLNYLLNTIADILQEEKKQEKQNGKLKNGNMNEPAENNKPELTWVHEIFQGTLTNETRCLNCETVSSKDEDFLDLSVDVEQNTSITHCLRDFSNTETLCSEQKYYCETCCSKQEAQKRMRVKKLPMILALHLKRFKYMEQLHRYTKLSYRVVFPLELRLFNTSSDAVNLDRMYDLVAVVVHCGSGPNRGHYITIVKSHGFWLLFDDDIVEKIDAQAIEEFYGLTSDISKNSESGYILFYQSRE
In short: as §1

USP47 = biological target: T2, USP47 (UniProt Q96K76)
T2 sequence (whole entry): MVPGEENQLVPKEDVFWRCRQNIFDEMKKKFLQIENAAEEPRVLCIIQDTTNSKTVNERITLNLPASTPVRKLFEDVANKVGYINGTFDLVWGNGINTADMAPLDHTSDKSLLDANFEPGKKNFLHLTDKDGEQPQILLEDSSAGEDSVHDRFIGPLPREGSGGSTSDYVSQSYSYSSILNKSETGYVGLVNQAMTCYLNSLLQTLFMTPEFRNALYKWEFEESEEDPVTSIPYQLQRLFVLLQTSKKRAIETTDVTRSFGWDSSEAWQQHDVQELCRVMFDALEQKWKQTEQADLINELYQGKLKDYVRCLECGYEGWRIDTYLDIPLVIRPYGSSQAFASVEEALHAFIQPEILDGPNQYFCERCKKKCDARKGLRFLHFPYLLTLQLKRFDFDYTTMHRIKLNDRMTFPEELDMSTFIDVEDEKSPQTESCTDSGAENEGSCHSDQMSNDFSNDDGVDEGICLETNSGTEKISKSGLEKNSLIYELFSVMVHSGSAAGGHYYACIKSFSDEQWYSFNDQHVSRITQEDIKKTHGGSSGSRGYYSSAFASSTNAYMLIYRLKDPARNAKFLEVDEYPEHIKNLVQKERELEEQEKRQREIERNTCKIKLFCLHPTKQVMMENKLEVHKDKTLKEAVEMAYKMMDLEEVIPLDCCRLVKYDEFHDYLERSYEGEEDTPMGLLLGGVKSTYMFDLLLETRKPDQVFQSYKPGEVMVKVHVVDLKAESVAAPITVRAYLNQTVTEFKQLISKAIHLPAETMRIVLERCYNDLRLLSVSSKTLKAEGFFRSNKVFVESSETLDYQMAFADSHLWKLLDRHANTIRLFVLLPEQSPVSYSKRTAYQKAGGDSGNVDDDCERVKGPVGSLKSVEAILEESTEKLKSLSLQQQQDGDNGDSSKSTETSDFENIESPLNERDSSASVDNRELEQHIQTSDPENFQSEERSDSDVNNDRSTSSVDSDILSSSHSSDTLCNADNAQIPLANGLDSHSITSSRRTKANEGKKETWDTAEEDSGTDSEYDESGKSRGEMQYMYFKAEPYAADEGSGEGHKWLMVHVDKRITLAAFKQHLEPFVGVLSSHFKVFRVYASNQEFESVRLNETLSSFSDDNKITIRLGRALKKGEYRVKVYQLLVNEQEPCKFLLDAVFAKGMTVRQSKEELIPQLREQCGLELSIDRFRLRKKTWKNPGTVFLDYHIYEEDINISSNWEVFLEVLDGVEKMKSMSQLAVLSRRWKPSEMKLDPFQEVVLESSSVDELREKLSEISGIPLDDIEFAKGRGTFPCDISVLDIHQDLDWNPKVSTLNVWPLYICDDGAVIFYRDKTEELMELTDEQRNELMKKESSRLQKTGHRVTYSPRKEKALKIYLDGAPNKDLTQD
In short: as §1

USP48 = biological target: T3, USP48 (UniProt Q86UV5)
T3 sequence (whole entry): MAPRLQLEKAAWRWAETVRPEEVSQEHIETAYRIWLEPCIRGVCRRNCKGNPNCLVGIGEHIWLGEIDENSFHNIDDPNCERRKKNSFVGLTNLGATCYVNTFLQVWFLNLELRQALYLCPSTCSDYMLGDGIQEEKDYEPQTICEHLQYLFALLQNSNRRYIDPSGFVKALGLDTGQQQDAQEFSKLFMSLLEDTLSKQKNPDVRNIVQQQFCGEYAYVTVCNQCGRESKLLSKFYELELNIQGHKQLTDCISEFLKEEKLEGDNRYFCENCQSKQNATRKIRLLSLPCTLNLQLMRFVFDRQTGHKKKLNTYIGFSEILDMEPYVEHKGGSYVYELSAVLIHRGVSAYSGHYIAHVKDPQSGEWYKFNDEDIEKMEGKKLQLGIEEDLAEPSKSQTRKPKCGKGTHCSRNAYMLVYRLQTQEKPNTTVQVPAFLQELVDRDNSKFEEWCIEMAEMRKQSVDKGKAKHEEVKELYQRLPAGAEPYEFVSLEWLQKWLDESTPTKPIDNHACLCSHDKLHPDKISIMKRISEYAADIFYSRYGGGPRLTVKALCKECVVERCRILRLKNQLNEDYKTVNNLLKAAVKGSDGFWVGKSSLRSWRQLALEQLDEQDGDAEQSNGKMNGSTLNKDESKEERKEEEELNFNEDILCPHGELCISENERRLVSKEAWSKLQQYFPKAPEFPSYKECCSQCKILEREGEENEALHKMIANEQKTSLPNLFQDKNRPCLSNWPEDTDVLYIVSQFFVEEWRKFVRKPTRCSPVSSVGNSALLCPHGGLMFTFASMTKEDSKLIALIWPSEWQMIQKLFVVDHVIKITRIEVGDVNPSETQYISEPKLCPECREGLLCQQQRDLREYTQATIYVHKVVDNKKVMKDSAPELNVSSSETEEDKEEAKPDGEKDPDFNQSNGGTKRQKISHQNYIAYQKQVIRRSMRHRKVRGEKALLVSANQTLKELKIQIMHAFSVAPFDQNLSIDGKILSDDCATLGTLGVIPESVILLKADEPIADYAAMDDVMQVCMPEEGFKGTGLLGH
In short: as §1

USP5 = biological target: T4, USP5 (UniProt P45974)
T4 sequence (whole entry): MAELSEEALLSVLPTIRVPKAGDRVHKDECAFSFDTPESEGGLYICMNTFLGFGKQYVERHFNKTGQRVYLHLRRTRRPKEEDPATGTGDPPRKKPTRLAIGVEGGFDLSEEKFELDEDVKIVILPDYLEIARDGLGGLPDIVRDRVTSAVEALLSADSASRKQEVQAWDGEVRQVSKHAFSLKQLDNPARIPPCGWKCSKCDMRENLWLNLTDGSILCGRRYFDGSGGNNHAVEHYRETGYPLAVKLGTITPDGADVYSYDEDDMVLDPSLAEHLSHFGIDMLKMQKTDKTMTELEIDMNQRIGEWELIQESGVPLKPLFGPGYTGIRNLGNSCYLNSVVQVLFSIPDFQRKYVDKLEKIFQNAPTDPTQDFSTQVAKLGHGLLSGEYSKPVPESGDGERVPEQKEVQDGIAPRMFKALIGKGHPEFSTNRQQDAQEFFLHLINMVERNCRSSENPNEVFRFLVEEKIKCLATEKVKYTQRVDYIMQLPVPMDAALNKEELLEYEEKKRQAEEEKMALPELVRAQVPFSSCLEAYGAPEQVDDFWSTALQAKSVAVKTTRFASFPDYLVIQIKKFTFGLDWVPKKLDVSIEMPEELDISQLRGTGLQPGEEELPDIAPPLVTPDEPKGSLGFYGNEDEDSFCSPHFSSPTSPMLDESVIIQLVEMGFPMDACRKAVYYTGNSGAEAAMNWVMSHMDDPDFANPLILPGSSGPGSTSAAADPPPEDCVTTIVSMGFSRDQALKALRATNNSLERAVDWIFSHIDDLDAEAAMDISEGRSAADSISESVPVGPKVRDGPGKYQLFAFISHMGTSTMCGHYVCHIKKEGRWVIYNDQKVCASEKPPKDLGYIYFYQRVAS
In short: as §1

USP54 = USP54 (UniProt Q70EL1)
Chain of USP54 (Q70EL1 whole entry): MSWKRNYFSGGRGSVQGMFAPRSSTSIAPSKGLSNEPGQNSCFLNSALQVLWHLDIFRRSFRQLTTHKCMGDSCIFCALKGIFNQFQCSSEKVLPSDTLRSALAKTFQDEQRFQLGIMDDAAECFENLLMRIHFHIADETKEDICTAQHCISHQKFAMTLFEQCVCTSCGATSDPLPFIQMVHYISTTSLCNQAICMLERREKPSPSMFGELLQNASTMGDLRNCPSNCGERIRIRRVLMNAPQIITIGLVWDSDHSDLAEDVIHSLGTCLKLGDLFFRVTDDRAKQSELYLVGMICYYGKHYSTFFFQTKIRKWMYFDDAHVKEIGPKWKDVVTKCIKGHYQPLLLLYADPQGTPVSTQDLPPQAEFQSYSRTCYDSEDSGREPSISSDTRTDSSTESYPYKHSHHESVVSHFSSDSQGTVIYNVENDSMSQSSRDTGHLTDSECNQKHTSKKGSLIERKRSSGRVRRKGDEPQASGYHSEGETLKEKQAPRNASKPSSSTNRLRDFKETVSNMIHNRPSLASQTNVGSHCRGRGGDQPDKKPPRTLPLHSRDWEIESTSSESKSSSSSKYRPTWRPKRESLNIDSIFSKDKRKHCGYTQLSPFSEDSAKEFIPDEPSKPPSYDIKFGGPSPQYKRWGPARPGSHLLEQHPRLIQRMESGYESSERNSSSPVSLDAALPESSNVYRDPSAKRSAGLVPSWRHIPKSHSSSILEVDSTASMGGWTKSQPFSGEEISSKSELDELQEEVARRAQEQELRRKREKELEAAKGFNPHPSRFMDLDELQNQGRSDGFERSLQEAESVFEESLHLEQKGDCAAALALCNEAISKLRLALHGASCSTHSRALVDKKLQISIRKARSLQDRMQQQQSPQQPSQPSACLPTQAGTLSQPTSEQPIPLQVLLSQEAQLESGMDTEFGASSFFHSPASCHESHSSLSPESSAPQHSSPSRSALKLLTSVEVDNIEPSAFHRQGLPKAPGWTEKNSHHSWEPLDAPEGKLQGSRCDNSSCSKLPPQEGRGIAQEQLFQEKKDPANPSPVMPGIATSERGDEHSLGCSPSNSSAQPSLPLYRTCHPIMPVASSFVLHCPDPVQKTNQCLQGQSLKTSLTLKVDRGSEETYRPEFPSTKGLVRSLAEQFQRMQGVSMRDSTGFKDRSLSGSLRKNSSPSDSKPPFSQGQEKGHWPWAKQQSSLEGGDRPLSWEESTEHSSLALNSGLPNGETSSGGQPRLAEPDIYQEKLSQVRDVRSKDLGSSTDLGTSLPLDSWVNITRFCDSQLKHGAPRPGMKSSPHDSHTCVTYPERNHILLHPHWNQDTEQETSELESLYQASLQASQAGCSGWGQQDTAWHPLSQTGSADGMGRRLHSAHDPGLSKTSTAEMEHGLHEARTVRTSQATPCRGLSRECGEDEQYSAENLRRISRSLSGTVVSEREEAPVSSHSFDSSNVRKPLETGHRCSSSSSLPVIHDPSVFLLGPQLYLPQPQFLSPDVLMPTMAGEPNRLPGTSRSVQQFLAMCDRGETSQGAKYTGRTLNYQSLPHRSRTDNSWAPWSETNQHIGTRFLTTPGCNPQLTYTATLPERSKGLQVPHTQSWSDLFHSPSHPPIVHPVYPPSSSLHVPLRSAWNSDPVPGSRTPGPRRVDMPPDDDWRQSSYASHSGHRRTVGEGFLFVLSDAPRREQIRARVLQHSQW
In short: as §1

USP7 = USP7 (UniProt Q93009)
Chain of USP7 (Q93009 whole entry, looked up): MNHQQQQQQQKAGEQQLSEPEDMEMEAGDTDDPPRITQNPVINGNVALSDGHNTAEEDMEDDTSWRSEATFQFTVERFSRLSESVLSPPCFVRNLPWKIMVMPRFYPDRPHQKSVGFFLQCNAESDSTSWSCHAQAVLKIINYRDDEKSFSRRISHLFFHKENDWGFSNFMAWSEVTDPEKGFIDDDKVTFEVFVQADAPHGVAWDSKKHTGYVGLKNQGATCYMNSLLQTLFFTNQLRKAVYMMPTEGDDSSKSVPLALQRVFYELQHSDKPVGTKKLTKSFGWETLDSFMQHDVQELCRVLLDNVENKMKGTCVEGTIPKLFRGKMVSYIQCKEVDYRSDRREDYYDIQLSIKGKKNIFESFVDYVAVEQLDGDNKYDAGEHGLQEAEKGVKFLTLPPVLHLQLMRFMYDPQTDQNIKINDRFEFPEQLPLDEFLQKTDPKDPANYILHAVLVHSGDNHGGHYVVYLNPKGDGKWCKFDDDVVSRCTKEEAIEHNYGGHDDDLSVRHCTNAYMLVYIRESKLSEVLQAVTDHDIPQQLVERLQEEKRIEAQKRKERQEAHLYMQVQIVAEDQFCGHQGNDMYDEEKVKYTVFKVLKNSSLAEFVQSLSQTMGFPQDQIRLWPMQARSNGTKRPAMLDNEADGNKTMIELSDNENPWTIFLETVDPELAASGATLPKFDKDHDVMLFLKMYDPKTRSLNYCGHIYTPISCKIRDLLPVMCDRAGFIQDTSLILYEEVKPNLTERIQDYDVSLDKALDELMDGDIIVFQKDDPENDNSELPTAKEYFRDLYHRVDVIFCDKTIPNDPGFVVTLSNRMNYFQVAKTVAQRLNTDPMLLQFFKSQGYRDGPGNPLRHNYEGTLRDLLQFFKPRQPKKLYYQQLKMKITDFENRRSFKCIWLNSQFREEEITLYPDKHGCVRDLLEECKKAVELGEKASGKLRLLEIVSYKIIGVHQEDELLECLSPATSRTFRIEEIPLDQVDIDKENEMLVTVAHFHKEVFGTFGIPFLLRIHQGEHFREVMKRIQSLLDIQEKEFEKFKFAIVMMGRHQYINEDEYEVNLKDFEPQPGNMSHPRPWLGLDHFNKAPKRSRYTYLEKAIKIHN
In short: as §1

USP8 = biological target: T5, USP8 (UniProt P40818)
T5 sequence (whole entry): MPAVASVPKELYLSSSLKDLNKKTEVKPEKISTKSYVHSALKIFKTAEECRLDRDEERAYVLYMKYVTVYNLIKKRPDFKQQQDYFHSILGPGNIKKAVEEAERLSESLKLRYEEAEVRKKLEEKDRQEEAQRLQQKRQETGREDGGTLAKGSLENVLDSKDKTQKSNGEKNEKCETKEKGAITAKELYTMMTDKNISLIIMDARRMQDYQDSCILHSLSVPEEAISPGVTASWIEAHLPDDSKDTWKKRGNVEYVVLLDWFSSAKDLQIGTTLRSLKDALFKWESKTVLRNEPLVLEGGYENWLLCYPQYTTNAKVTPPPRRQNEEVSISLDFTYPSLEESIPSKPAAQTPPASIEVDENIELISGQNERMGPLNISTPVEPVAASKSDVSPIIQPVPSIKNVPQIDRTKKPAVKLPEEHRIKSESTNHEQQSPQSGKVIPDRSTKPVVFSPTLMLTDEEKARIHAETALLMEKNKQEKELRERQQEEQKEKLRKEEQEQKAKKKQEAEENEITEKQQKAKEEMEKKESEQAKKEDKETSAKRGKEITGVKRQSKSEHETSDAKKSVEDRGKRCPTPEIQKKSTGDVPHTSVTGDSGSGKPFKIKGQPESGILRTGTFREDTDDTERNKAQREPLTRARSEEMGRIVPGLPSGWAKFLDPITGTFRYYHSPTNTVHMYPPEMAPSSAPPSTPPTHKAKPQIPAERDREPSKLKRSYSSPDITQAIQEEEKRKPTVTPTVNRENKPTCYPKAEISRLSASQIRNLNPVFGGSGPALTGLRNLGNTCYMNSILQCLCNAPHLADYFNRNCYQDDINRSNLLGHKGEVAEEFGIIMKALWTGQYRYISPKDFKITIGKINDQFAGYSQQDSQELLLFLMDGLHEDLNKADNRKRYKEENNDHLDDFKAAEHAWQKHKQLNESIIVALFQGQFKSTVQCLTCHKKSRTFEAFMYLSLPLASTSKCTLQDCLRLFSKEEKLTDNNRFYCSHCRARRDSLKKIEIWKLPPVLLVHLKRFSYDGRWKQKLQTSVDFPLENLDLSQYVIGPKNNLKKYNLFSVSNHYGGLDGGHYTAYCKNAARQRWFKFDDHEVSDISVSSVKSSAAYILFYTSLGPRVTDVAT
In short: as §1

Measured: log2 ratio of Biotin-Ahx-Ub-VS probe labelling

CN(CCc1ncc(Br)cn1)C(=O)CCl.Cl
inactive: USP42 0.325 | USP46 -0.136 | USP47 -0.331 | USP48 -0.46 | USP5 0.24 | USP54 0.619 | USP7 -0.266 | USP8 -0.602
